PubChem BioAssay (NCI)
About 83,000 compounds went through this panel and 20% of them were active in at least one assay; those are over-represented in the sample as a whole.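 Percent growth is the endpoint: 0 to 100 indicates growth inhibition (40 means 60% inhibition), 0 means no net growth, and negative values indicate cell death.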 Values without a mark were called inactive. Active and inactive are the calls of the source. How the source made its calls: active means growth percent below 10; inactive means the rest.

Tests used:
Assay in all cases: NCI-60 one-dose screen, 48 h (100 = growth as untreated, 0 = no growth, -100 = all killed)
Details in all cases: 10 µM unless noted
NCI-H226 lung = system: NCI-H226 lung
NCI-H322M lung = system: NCI-H322M lung
HOP-62 NSCLC = system: HOP-62 NSCLC
NCI-H460 lung = system: NCI-H460 lung
HOP-92 NSCLC = system: HOP-92 NSCLC
NCI-H522 lung = system: NCI-H522 lung
A549/ATCC NSCLC = system: A549/ATCC NSCLC
786-0 renal = system: 786-0 renal
COLO 205 colon = system: COLO 205 colon
DU-145 prostate = system: DU-145 prostate
K-562 leukemia = system: K-562 leukemia
MALME-3M melanoma = system: MALME-3M melanoma
MDA-MB-231 breast = system: MDA-MB-231 breast
RXF 393 renal = system: RXF 393 renal
SF-268 CNS = system: SF-268 CNS
SF-295 CNS = system: SF-295 CNS
SF-539 CNS = system: SF-539 CNS
UACC-257 melanoma = system: UACC-257 melanoma
M14 melanoma = system: M14 melanoma

Row | Structure (SMILES) | growth (NCI-H226 lung) | growth (NCI-H322M lung) | growth (HOP-62 NSCLC) | growth (NCI-H460 lung) | growth (HOP-92 NSCLC) | growth (NCI-H522 lung) | growth (A549/ATCC NSCLC) | growth (786-0 renal) | growth (COLO 205 colon) | growth (DU-145 prostate) | growth (K-562 leukemia) | growth (MALME-3M melanoma) | growth (MDA-MB-231 breast) | growth (RXF 393 renal) | growth (SF-268 CNS) | growth (SF-295 CNS) [%] | growth (SF-539 CNS) | growth (UACC-257 melanoma) | growth (M14 melanoma)
1 | CN1CCN(CCCOc2cccc3nc(Nc4cc(Cl)cc(Cl)c4)ccc23)CC1 | -10.9% (active) | 3.59% (active) | 19.8% | -37% (active) | 3.95% (active) | -18.3% (active) | 0.988% (active) | 37.3% | -67.4% (active) | -23.8% (active) | -54.7% (active) | -53.5% (active) | -44.6% (active) | 38.8% | 16% | 40.2 | 7.62% (active) | -44.6% (active) | -55.7% (active)
2 | O=C1OCC2=C1C(c1ccncc1)c1cc3c(cc1N2CCO)OCO3 (stereo not given) | 102% | 98.3% | 93.5% | 101% | 87.6% | 91.2% | 98.9% | 112% | 53.1% | 107% | 110% | 89.9% | 101% | 99.3% | 97.7% | 102 | 101% | 99.5% | 107%
3 | CNc1ccc(-c2cc(=O)oc3ccc(Cl)cc23)cc1 | 48.1% | 54.4% | 26.2% | 6.78% (active) | 37.3% | -25.3% (active) | 10.1% | 37.3% | -15.1% (active) | 18% | 11% | 110% | 16.2% | 43.1% | 27.6% | 18.1 | -2.97% (active) | 38% | 25.4%
4 | CC[C@@H]1O[C@H](O[C@@H](c2cnc[nH]2)[C@H](NC(=O)c2nc([C@H](CC(N)=O)NC[C@@H](N)C(N)=O)nc(N)c2C)C(=O)N[C@H](C)[C@H](O)[C@H](C)C(=O)N[C@@H](C(=O)NCCc2nc(-c3nc(C(=O)NCCCCN=C(N)N)cs3)cs2)[C@@H](C)O)[C@H](O[C@@H]2O[C@H](CO)[C@H](O)[C@H](OC(N)=O)[C@@H]2O)[C@H](C)[C@@H]1C | 13% | 105% | 15.6% | 12.5% | 11.4% |  | 36.6% | 25.4% | 64.2% | 49.4% | 82% | 45% | 88.7% |  | 23.1% |  |  | 70.9% | 39.2%
5 | CCCCN1CCCn2c1nc1c2c(=O)n(CCC)c(=O)n1CCC | 113% | 97.7% | 102% | 99.6% | 81.7% | 76.6% | 82.2% | 95.8% | 114% | 105% | 75.7% | 123% | 93.8% | 91.3% | 95.2% | 102 | 100% | 97.4% | 110%
6 | CCOC(=O)n1cc(-c2nonc2-c2cn(C)c3ncccc23)c2cc(F)ccc21 | 57.8% | 85.8% | 89.8% | 92.1% | 58.8% | 72% | 70.1% | 81.3% | 96% | 91.1% | 61.2% | 84.4% | 68.2% | 78.3% | 74.2% | 76 | 77.9% | 91.2% | 93.8%
7 | O=[N+]([O-])c1cnc(N2CCN(CC3CC3)CC2)nc1N1CCN(CC2CC2)CC1 | 81.3% | 88.8% | 108% | 102% | 74% | 93.9% | 104% | 94.8% | 97.1% | 101% | 102% | 97.7% | 99.9% | 73.1% | 87.7% | 99.5 | 90.8% | 108% | 98.2%
8 | O=C(CN1C(=O)/C(=C/c2ccc(Cl)cc2)SC1=S)NCCCN1CCOCC1 | 95.2% | 104% | 111% | 101% | 85.7% | 96.9% | 104% | 111% | 116% | 102% | 94.2% | 90.7% | 99.3% | 105% | 93.6% | 93.2 | 92.8% | 101% | 113%
9 | CN1CCN=C1c1ccc(NC(=O)c2ccc(C(=O)Nc3ccc(C4=NCCN4C)cc3)cc2)cc1 | 98.6% | 92.2% | 97.8% | 91% | 82.5% | 87% | 101% | 101% | 99.6% | 119% |  | 80.6% | 103% |  | 111% | 92.9 | 94.1% |  | 95.9%
10 | O=C(CCCCC(=O)N/N=C\c1ccccc1O)N/N=C\c1ccccc1O | 52.9% | 27.5% | 39.1% | 12.2% | 64.4% | 46.4% | 48.9% | 19.6% | 35.4% | 45.1% |  | 32.6% | 50% | 43.4% | 40% | 37.9 | 19% | 26% | 20.9%
11 | Nc1nc2ccc3[nH]ncc3c2c2c1CCCC2 | 6.29% (active) |  | 2.81% (active) | 2.07% (active) | -12.6% (active) | -1.98% (active) | 8.61% (active) | 6.18% (active) | -19% (active) | 6.94% (active) | 9.77% (active) | 23% | 4% (active) | -51.1% (active) | -9.66% (active) | 17.1 | -32.9% (active) | 15.6% | 1.67% (active)
